Sampled rows, rich in hits. Any-hit rate of the full collection: about 3.7%.
Autofluor counter: counter-screen for toxin protease inhibitors: compound fluorescence | fluorescence intensity (concentration not given with the values) | actives 3.1% (n = 360,000) | compound autofluorescence counterscreen, microsphere flow cytometry; hits give high values | AID 624483; in the data active = fluorescence intensity above about 16000; inconclusive = no clear call, values can overlap the other calls
BoNT A protease: blocks Botulinum neurotoxin A light chain protease. actives 0.17% (n = 360,000). inhibition, % at 10 µM. AID 588499. multiplex microsphere protease substrate cleavage, flow cytometry; also: plate controls were buffer without enzyme for full effect and enzyme alone for no effect
BH1578 lux ind: induces V. cholerae light production without autoinducers. V. cholerae BH1578 lux reporter, luminescence, 6 h. activation, % at 18.7 µM. actives 0.16% (n = 350,000). AID 588436; in the data active = activation mostly above about 9.7%, no sharp cut-off; inconclusive = no clear call, values can overlap the other calls; inactive = mostly below about 3.7%
Anthrax LF inh2: blocks Bacillus anthracis lethal factor protease. AID 588501. P15917. multiplex microsphere protease cleavage assay, LF. actives 0.12% (n = 360,000). inhibition, % at 10 µM; also: plate controls were buffer without enzyme for full effect and enzyme alone for no effect
Target sequence (P15917 whole entry, looked up): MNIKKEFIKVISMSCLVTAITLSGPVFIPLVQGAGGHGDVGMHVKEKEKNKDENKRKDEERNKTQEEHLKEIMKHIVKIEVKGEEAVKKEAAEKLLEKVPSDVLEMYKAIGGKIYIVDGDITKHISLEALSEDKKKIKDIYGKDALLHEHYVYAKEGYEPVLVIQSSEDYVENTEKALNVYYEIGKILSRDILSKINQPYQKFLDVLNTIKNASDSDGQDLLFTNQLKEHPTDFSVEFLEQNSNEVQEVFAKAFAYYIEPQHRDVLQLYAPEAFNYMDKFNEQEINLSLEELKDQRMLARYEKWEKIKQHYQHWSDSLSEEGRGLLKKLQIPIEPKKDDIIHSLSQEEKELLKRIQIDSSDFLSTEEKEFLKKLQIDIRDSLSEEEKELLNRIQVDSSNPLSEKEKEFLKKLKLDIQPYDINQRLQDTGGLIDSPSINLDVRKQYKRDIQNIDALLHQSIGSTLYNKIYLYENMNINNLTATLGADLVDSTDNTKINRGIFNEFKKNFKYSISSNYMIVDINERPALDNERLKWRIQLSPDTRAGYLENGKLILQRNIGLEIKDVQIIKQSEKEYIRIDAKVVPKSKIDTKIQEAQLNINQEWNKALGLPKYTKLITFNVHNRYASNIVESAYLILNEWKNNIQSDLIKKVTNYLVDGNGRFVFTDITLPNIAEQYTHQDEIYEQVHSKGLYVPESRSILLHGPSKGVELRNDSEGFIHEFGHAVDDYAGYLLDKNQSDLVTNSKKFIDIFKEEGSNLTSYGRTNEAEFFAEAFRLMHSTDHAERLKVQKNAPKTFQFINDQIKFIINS
BoNT F protease: blocks Botulinum neurotoxin F light chain protease | Multiplex microsphere protease cleavage assay, flow cytometry | AID 588497 | inhibition, % at 10 µM | actives 0.22% (n = 360,000); in the data active = inhibition above about 35%, passing the limit was not always enough; inconclusive = no clear call, values can overlap the other calls; also: plate controls were buffer without enzyme for full effect and enzyme alone for no effect
BJeLR lethal: BJeLR cell viability loss; BJeLR (HRASV12) viability, CellTiter-Glo ATP luminescence, 48 h; inhibition, % (no concentration beside the values); actives 0.17% (n = 300,000); AID 1554; in the data active = inhibition above about 50%; inconclusive = no clear call, values can overlap the other calls
* = called active by the depositor. Rule as the data show it, unless noted: active = inhibition above about 30%; inconclusive = no clear call, values can overlap the other calls; inactive = below that.

`Cc1cccc(C(=O)Oc2coc(CSc3nnc(NC(=O)C4CC4)s3)cc2=O)c1` gave Autofluor counter 2570, BoNT A protease 55*, BH1578 lux ind inactive, Anthrax LF inh2 1, BoNT F protease -3 and BJeLR lethal -3.
Screening COc1ccccc1N1CCN(Cc2ccc(Br)o2)CC1 returned Autofluor counter 22305*, BoNT A protease 2, BH1578 lux ind inactive, Anthrax LF inh2 -3 and BoNT F protease 1.
`C=CCn1c(SCC(=O)c2ccc(NS(=O)(=O)c3ccccc3)cc2)nnc1-c1cccs1` gave Autofluor counter 20128*, BoNT A protease inconclusive, BH1578 lux ind inactive, Anthrax LF inh2 0, BoNT F protease 0 and BJeLR lethal -1.
Cc1ccc2[nH]c(=O)c(CN(CCCO)S(=O)(=O)c3c(C)ccc4nsnc34)cc2c1 was read as Autofluor counter 10512, BoNT A protease -1, BH1578 lux ind 0, Anthrax LF inh2 -2, BoNT F protease -9 and BJeLR lethal 8.
`CCC(=O)Nc1nnc(SCC(=O)N2c3ccccc3CC2C)s1` (configuration not stated) gave Autofluor counter 8963, BoNT A protease 1, BH1578 lux ind 17*, Anthrax LF inh2 0, BoNT F protease 5 and BJeLR lethal -4.
For CCOc1ccc(C(=O)C[n+]2cccc3cc(C)ccc32)cc1 the results were Autofluor counter 25078*, BoNT A protease -18, BH1578 lux ind 1, Anthrax LF inh2 12, BoNT F protease 79* and BJeLR lethal 5.
COc1ccc(-c2nc(C3CCCCC3)no2)cc1OC was read as Autofluor counter 22056*, BoNT A protease 1, BH1578 lux ind -2, Anthrax LF inh2 1, BoNT F protease 2 and BJeLR lethal 9.
CC1(C)Cc2ccccc2-c2nnc(-c3ccccn3)n21 was read as Autofluor counter 20079*, BoNT A protease 0, BH1578 lux ind -1, Anthrax LF inh2 -5, BoNT F protease -2 and BJeLR lethal 2.
Cc1c(C(=O)NC(C)c2ccncc2)oc2ccccc12 (configuration not stated) was read as Autofluor counter 21661*, BoNT A protease inconclusive, BH1578 lux ind inactive, Anthrax LF inh2 -3, BoNT F protease -1 and BJeLR lethal 9.
For CCOC(=O)C1=C(CC)OC(N)=C(C#N)C1c1ccc(OC)cc1OC (configuration not stated) the results were Autofluor counter 19947*, BoNT A protease inconclusive, BH1578 lux ind inactive, Anthrax LF inh2 1, BoNT F protease 7 and BJeLR lethal -3.
`COCCCN1C(=O)C(CC(=O)NC(c2ccccc2)c2ccccc2)CC(C(=O)N2CCCCCC2)=C1C` (configuration not stated) gave Autofluor counter 5587, BoNT A protease 0, Anthrax LF inh2 -8 and BoNT F protease -6.
Cc1ccc(Cn2c(=O)c3ccccc3n3c(SCC(=O)N4CCCCC4C)nnc23)cc1 (configuration not stated) was read as Autofluor counter 19920*, BoNT A protease inconclusive, BH1578 lux ind inactive, Anthrax LF inh2 2 and BoNT F protease 2.
For Fc1cccc(Cc2c(-c3ccc(Cl)cc3)nc3ccc(Br)cn23)c1 the results were Autofluor counter 6431, BoNT A protease 2, Anthrax LF inh2 2 and BoNT F protease -6.
For C[C@@H]1CCCCO[C@H](CN(C)C(=O)Cc2ccccc2)[C@@H](C)CN([C@H](C)CO)C(=O)c2cc(N(C)C)ccc2O1 the results were Autofluor counter 3738, BoNT A protease 0, BH1578 lux ind -1, Anthrax LF inh2 3 and BoNT F protease -1.
COCCN(CCOC)C(=O)CC(=O)N(CCOC)CCOC was read as Autofluor counter 19259*, BoNT A protease 2, BH1578 lux ind inactive, Anthrax LF inh2 1, BoNT F protease 1 and BJeLR lethal -5.
`CCCCCn1c(SCc2ccncc2)nc2cc(C(=O)NCc3ccco3)ccc2c1=O` gave Autofluor counter 19744*, BoNT A protease inconclusive, BH1578 lux ind -2, Anthrax LF inh2 -9, BoNT F protease 2 and BJeLR lethal -4.
Screening CCOc1ccc2oc(-c3ccccc3)c(C(=O)O)c2c1 returned Autofluor counter 4320, BoNT A protease 0, BH1578 lux ind inactive, Anthrax LF inh2 4, BoNT F protease -3 and BJeLR lethal 3.
COc1ccccc1-c1ccc(=O)n(CC(=O)NCc2ccc3c(c2)OCO3)n1 was read as Autofluor counter 22769*, BoNT A protease 3, BH1578 lux ind inactive, Anthrax LF inh2 -3, BoNT F protease 1 and BJeLR lethal -16.
CC1=C(C(=O)N2CCOCC2)CC(CC(=O)NCCCN(C)C)C(=O)N1Cc1ccc(F)cc1 (configuration not stated) was read as Autofluor counter 5951, BoNT A protease 1, Anthrax LF inh2 -3 and BoNT F protease 6.
For Brc1ccc(-c2nnc(-c3cccnc3)o2)cc1 the results were Autofluor counter 4028, BoNT A protease -1, BH1578 lux ind 0, Anthrax LF inh2 -7, BoNT F protease inconclusive and BJeLR lethal 6.
CCOC(=O)CCC(=O)NCc1ccc2[nH]c(C)cc2c1 was read as Autofluor counter 8762, BoNT A protease 5, BH1578 lux ind -1, Anthrax LF inh2 2, BoNT F protease -22 and BJeLR lethal -4.
O=C(NCc1ccco1)c1ccc2c(=O)n(Cc3ccco3)c(SCC(=O)N3CCCC3)nc2c1 was read as Autofluor counter 21141*, BoNT A protease -1, BH1578 lux ind 0, Anthrax LF inh2 -1 and BoNT F protease 0.
For Nc1ccc(S(=O)(=O)Nc2nc(-c3ccccc3)cc(-c3ccccc3O)n2)cc1 the results were Autofluor counter 3969, BoNT A protease -1, BH1578 lux ind inactive, Anthrax LF inh2 -6 and BoNT F protease -8.
Screening C[C@@H]1CN([C@@H](C)CO)C(=O)c2cc(NS(=O)(=O)c3cccs3)ccc2O[C@H]1CN(C)Cc1ccc(C(F)(F)F)cc1 returned Autofluor counter 3735, BoNT A protease 0, BH1578 lux ind inactive, Anthrax LF inh2 -1 and BoNT F protease 1.
CC1(C(=O)NS(=O)(=O)c2ccc(F)cc2F)CCN1C(=O)CC(c1ccccc1)c1ccccc1 (configuration not stated) was read as Autofluor counter 4254, BoNT A protease -1, BH1578 lux ind 0, Anthrax LF inh2 2 and BoNT F protease -5.
For CCCNC(=O)c1cc2c(c(-c3cccc(-c4ccccc4F)c3)n1)[C@@H](CCO)N(C(=O)CC1CC1)C2 the results were Autofluor counter 5568, BoNT A protease 0, Anthrax LF inh2 -2 and BoNT F protease 4.
For Cc1cc(NC(=O)CSc2nnc(CNc3ccc(F)cc3)n2C2CCCCC2)no1 the results were Autofluor counter 23158*, BoNT A protease 0, BH1578 lux ind 0, Anthrax LF inh2 -2, BoNT F protease 1 and BJeLR lethal 8.
`CCOC(=O)CNC(=O)c1sc2ncnc(N3CCc4ccccc4C3)c2c1C` gave Autofluor counter 19828*, BoNT A protease 7, BH1578 lux ind inactive, Anthrax LF inh2 5, BoNT F protease 11 and BJeLR lethal 5.
